The list is not random: actives were taken first. Their share in the collection is about 28%.
CYP2C19 activ = human CYP2C19 activators, primary screen, biochemical, luminescence; 96,000 tested, under 10 active; recombinant CYP2C19, luciferin-H EGE luminescence; active compounds read high; 0 = fully inhibited enzyme, 1 = untreated enzyme; activation factor at 5 µM; Cytochrome P450 2C19 (Homo sapiens), P33261;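 active means activation factor of at least 2 at 5 µM in the primary screen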;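 further: 0 = wells with 2.5 mM tranylcypromine and 1 = vehicle-only wells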
Target sequence (P33261 whole entry, looked up): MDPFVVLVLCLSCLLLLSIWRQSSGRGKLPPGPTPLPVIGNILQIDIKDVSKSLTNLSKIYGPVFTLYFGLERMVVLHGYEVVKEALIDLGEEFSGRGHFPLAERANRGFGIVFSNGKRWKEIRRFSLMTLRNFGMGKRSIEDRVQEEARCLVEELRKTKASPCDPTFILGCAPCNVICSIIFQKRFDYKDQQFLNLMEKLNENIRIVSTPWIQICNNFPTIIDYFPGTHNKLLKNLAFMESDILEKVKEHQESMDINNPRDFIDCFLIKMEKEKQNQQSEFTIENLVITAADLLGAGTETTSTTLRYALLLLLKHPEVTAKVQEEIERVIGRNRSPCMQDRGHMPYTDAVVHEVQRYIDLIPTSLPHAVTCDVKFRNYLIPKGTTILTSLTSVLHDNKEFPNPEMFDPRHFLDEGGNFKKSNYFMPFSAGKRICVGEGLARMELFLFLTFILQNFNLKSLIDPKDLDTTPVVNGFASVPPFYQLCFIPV
CD11b adhes enh = enhancers of CD11b/CD18 adhesion to fibrinogen, primary screen, K562 cells, luminescence. ATPlite luminescence. hit rate 0.07% among 93,000. Integrin beta-2 (Homo sapiens) + Integrin alpha-M (Homo sapiens), P05107+P11215. activation, % at 10 µM;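 active means 10 µM primary screen giving 50% or more activity, confirmed by 40% or more on retest at that dose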
CYP2C9 act = human CYP2C9 activators, primary screen, biochemical, luminescence; activation factor at 5 µM; recombinant CYP2C9, luciferin-H conversion; active compounds read high; factor 1 = untreated enzyme, 0 = blocked; Cytochrome P450 2C9 (Homo sapiens), P11712; hit rate 1.4% among 96,000;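 active means activation factor of 2 or more for CYP2C9 at a 5 µM dose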;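 further: 0 = sulfaphenazole-blocked wells and 1 = vehicle-only wells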
CD11b adhes inh = inhibitors of CD11b/CD18 adhesion to fibrinogen, primary screen, K562 cells, luminescence; Integrin beta-2 (Homo sapiens) + Integrin alpha-M (Homo sapiens), P05107+P11215; inhibition, % at 10 µM; ATPlite luminescence; Mn2+ added to activate the integrin; hit rate 0.54% among 93,000;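 active means primary inhibition of 50% or more at 10 µM, then 40% or more on retest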
CYP2C19 inhib = blockers of cytochrome P450 2C19 activity – biochemical, luminescence, ADME assay, primary screen; P33261; CYP2C19 Supersomes, luciferin-H EGE luminescence, 30 min; inhibition, % at 5 µM; hit rate 21% among 96,000;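 active means CYP2C19 inhibition above a set limit at 5 µM in the primary screen, cut at about 50% in these data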;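 further: plate controls were negative control wells for no effect and 2.5 mM tranylcypromine positive control for full effect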
CYP2C9 inhib = blockers of cytochrome P450 2C9 activity – biochemical, luminescence, ADME assay, primary screen. CYP2C9 Supersomes, luciferin-H conversion. inhibition, % at 5 µM. hit rate 20% among 96,000;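 active means blocking of liver enzyme CYP2C9 beyond about 50% at 5 µM, limit read from the data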
* marks the source's active call; other numbers are inactive results; · = not tested or not shown.

SMILES	CYP2C19 activ	CD11b adhes enh	CYP2C9 act	CD11b adhes inh	CYP2C19 inhib	CYP2C9 inhib
O=C(COC(=O)CCc1ccccc1)Nc1ncc(Cl)cc1Cl	0.5	-1	0.8	4	54*	21
O=C(NC1CCCC1)C1CCN(S(=O)(=O)c2cccc3cccnc23)CC1	0.8	·	3.1*	·	22	-213
Cc1ccc2cc(/C=N/NC(=O)CN3CCOCC3)c(Cl)nc2c1	1	1	0.9	5	-1	10
COc1ccccc1N(CN1C(=O)c2ccccc2C1=O)C(=O)c1cccc(C)c1	·	0	·	11	·	·
CC(=O)Nc1cc(S(=O)(=O)Nc2ccccc2C)c(C)cc1C	0.5	·	1.3	·	51*	-32
Cc1ccc(S(=O)(=O)N2CCCN(S(=O)(=O)c3ccc4c(c3)OCCO4)CC2)cc1	0.7	1	2.7*	8	27	-171
CC(Sc1nnc(-c2ccc(O)cc2)o1)C(=O)Nc1cccc2ccccc12 (centres undefined)	0.3	2	0.9	8	72*	14
CC(C)(C)c1ccc(OCC(=O)NCc2ccco2)c(Br)c1	0.5	4	0.2	8	46	76*
Cc1ccc(-c2cc(C(=O)Nc3ccc(S(=O)(=O)Nc4nccs4)cc3)c3ccccc3n2)c(C)c1	·	57	·	-11	·	·
O=C(Nc1nnc(C2CC2)s1)c1cccc(S(=O)(=O)N2CC(c3ccccc3)CC2=O)c1 (centres undefined)	1	-4	0.8	-18	1	24
COc1ccc(NC(=S)NNC(=O)OC(C)(C)C)cc1OC	0.9	-4	1	2	12	-1
COc1ccc(CN2c3cc(S(=O)(=O)N4CCOCC4)ccc3N3CCCC32)cc1 (centres undefined)	1	-5	0.9	-1	0	10
CCOc1ccccc1C(=O)OCC(=O)Nc1ncc(C(F)(F)F)cc1Cl	0.1	9	0.7	-36	93*	29
COc1ccc2oc(-c3ccc(C)c(NC(=O)c4ccc(N5CCOCC5)c([N+](=O)[O-])c4)c3)nc2c1	1	4	0.7	-9	0	25
O=C(Cc1ccc(F)cc1)NCCc1ccc(F)cc1	0.3	2	0.5	-14	65*	52*
CC(C)NC(=O)CN(C(=O)CCC(=O)Nc1ccccn1)c1ccc(F)c(Cl)c1	0.3	-2	0.7	-8	66*	31
Cc1noc(C)c1COC(=O)c1ccccc1NC(=O)Cc1ccccc1	0	-2	0	12	99*	98*
CC(C)CC(C(=O)Oc1ccc2c3c(c(=O)oc2c1)CCC3)N1C(=O)c2ccccc2C1=O (centres undefined)	0.5	0	0.7	-31	48	26
Cn1c(=O)c2ncn(CC(=O)Nc3cc(C(F)(F)F)ccc3N3CCOCC3)c2n(C)c1=O	0.6	-3	0.4	-16	41	57*
Cc1nnc(NC(=O)c2c(-c3ccccc3)noc2C)s1	1	·	1	·	-5	-1
Cc1c(C(=O)Nc2ccncc2)sc2nc(-c3ccccc3)cn12	0.5	14	0.2	-45	47	79*
NC(=O)C1CCN(C(=O)Cn2cccc2C(=O)c2ccccc2)CC1	1	-1	1	4	-4	1
COCC(=O)NCc1nc2ccccc2[nH]1	1.1	3	1.1	-7	-6	-12
CCOC(=O)C1=C(C)NC(=O)C(C#N)C1c1ccco1 (centres undefined)	0.7	1	0.8	-6	26	21
COC(=O)c1cccnc1NC(=S)NNC(=O)c1ccncc1	0.2	-3	0.7	-5	84*	25
SMILES	CYP2C19 activ	CD11b adhes enh	CYP2C9 act	CD11b adhes inh	CYP2C19 inhib	CYP2C9 inhib
OC(CNCc1ccco1)Cn1c2ccccc2c2ccccc21 (centres undefined)	0.4	-4	0.7	-1	65*	32
CC1CCN(S(=O)(=O)Cc2ccccc2Cl)CC1	0	-3	3.4*	13	96*	-238
Cc1ccc(N(CC(=O)Nc2ccccc2C(=O)NCc2ccco2)S(=O)(=O)c2ccccc2)cc1C	0.1	-1	0	-6	92*	98*
COC(=O)c1nn(-c2ccccc2)c(Sc2ccc(Br)cc2)c1/C=N/O	0.6	3	0.3	-15	39	73*
CCOC(=O)C1=c2s/c(=C\c3cccnc3)c(=O)n2C(N)=C(C(=O)OC)C1c1cccnc1 (centres undefined)	0.1	17	0.1	2	90*	88*
C=CCN(C(=O)CNS(=O)(=O)c1ccccc1)C(C(=O)NCCOC)c1ccncc1 (centres undefined)	0.9	0	0.9	-6	6	7
Cc1ccc(N(CC(=O)O)S(=O)(=O)c2cccc3nonc23)cc1	0.9	3	0.9	-11	6	14
COc1ccc(C(=O)C(OC(=O)c2ccccc2)c2ccccc2)cc1 (centres undefined)	0.4	·	0.3	·	59*	70*
O=C(N/N=C/c1cccs1)C1COc2ccccc2O1 (centres undefined)	0.2	-2	0.6	10	82*	45
Cc1[nH]c(=O)[nH]c(=O)c1CSc1nnc([C@H](CC(C)C)NC(=O)OC(C)(C)C)o1	1	-1	0.9	11	4	8
Cn1c(SCC(=O)NCCN2C(=O)CSC2=O)nc2ccccc2c1=O	0.5	-2	0.9	7	46	12
Cc1onc(-c2ccccc2)c1C(=O)Nc1sc2c(c1C(N)=O)CCC2	0.5	14	0.6	14	48	43
COc1ccccc1NC(=O)CSCc1nc2ccccc2[nH]1	·	0	·	2	·	·
COC(=O)/C(=C\C(=O)c1ccccc1)Nc1cccc(C(F)(F)F)c1	0.9	-2	0.5	-2	13	46
CSc1nc2ccc(S(=O)(=O)N3CCOCC3)cc2s1	0	1	0.4	-37	100*	63*
CCCCCCCCNc1ncnc2ccccc12	0.2	-10	0.2	101*	79*	82*
CCCCN1C(=O)c2ccc(C(=O)Nc3cccnc3)cc2C1=O	0.6	0	0.5	-13	36	48
Cc1ccc(N(CC(=O)NCC2CCCO2)S(C)(=O)=O)cc1Cl (centres undefined)	0.8	0	1.1	-21	19	-9
COc1cccc(N2CCCn3c2nc2c3c(=O)n(CCN3CCOCC3)c(=O)n2C)c1	1	-4	1.1	-5	1	-11
O=C(CCc1ccc(S(=O)(=O)NCCc2ccccc2)cc1)NCc1ccc2c(c1)OCO2	0.2	-4	0.2	21	82*	83*
O=C(COC(=O)COc1ccccc1[N+](=O)[O-])Nc1ccc(S(=O)(=O)N2CCCCC2)cc1	1.1	-2	1	50*	-15	-2
O=C1COc2ccc(C(=O)NCc3ccco3)cc2N1	1.1	2	1.2	3	-6	-15
CC(=O)Nc1cc(S(=O)(=O)Nc2ccccc2)c(C)cc1C	0.8	·	1.1	·	21	-8

Screens (PubChem BioAssay)
